Consider ten compounds from PubChem BioAssay.

“And” between values parts separate entries of the source, which are not always exact repeats. Equal values may be shown once. Some compounds were tested as several samples or in several runs, with calls that do not always agree. The source made the active and inactive calls.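 Rule for the calls, unless noted: active = inhibition at or above 50% relative to wild type and mutant plate controls; inactive = inhibition below 50%.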

The nature of assay [1]: inhibitors of TNFa-induced NFkB p65 translocation, primary screen, imaging, HUVEC, MLSMR starter and 10KST1 sets (AID 438;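 active = inhibition above 20% together with a positive visual image hit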;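 note: compound added about 3h40 before a 20 min TNFalpha stimulation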;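 for inhibition: signal is the nuclear over cytoplasmic p65 intensity ratio per well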). The settings on record: HUVEC TNFa-induced p65 nuclear translocation; cell count: measured here: nuclei count (cytotoxicity indicator), at 2.08 µM; inhibition: at 2 µM, stronger effect = higher value, 0% TNFa-plus-vehicle, 100% no-TNFa wells.
The nature of assay [2]: reduction of polyQ htt aggregates in cells – imaging, exon1htt(103Q)mCFP cells, high-content imaging, primary screen (AID 483;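 active = visual image review flags a hit and inhibition of aggregation exceeds 20%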;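 note: compound exposure lasted 3 days before fixation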;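 for nuclei count: percent of the per-plate median nuclei count of sample wells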). The settings on record: exon1htt(103Q)mCFP cell line, aggregate imaging, at 2 µM; inhibition of aggregation: stronger effect = higher value; nuclei count: measured here: cell count, toxicity.
Assay [3] can be described thus: endothelial E-selectin expression blockers – imaging, HUVEC, immunofluorescence, MLSMR starter and 10KST1 sets, primary screen (AID 487;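 active = visually confirmed hit in the image check and inhibition above 20%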;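 for inhibition: signal is fraction of cell area covered by stained E-selectin grains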;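 for nuclei count: 100% = median nuclei count of all wells on the same plate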). The settings on record: HUVEC TNFalpha-induced E-selectin immunofluorescence imaging, at 2 µM; inhibition: stronger effect = higher value; nuclei count: measured here: cell number, toxicity.
Assay [4] can be described thus: Primary imaging screen for DUSP6 inhibitors that restore phospho-Erk in transfected HeLa cells, chemical complementation (AID 609;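 active = compounds giving at least 50% inhibition in the cell-based MKP-3 phosphatase rescue imaging test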;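 for inhibition: phospho-Erk level distribution per well compared with pooled transfected vehicle control wells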). The settings on record: HeLa MKP-3 transfected, phospho-Erk imaging KS statistic, at 10 µM, cells stimulated with TPA for 15 min.
Assay [5] addresses Dual specificity protein phosphatase 6 (Homo sapiens) (UniProt Q16828). Described as above. The settings on record: HeLa MKP-3 transfected, phospho-Erk imaging KS statistic; at 10 µM; stronger effect = higher value; cells stimulated with TPA for 15 min.
Assay [6] deals with Voltage-gated potassium channel subunit beta-2 (Rattus norvegicus) (UniProt P62483). Nature of the assay: inhibitors of rat Kvbeta2 reductase activity – biochemical, NADPH fluorescence, primary screen (AID 622;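 active = fluorescence slope higher than the sample average by over 3 SD, cut at about -0.22 in these data, passing the limit was not always enough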;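 note: slope of raw intensity against log time taken from 70 to 1610 s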). The settings on record: recombinant KvBeta, 4-cyanobenzaldehyde reduction, at 10 µM, stronger effect = higher value.
The target is the same in assay [7]. The assay can be described thus: enhancers of rat Kvbeta2 NADPH turnover – biochemical, NADPH fluorescence, primary screen (AID 623;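 active = NADPH fluorescence slope more negative than the mean of all samples by about 3 SD, 99.7% confidence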;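 note: fluorescence intensity change per second fitted from 20 to 320 s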). The settings on record: Recombinant KvBeta, NADPH fluorescence decrease slope, 10 min; at 10 µM; stronger effect = lower value.
Assay [8] deals with Alpha-2C adrenergic receptor (Homo sapiens) (UniProt P18825). Nature of the assay: compounds altering alpha2C-coupled GIRK flux – cell-based, HEK293 alpha2C/GIRK1/2, thallium flux, primary screen (AID 624;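 active = fluorescence slope after compound addition differing from the mean of all screened samples at 99.7% confidence, in either direction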;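 note: slope of fluorescence ratio to pre-addition baseline per second over 15 to 24 s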). The settings on record: thallium flux BTC fluorescence, at 10 µM, actives lie on both sides.
A short description of assay [9]: inhibitors of larval lipid processing in zebrafish, primary screen, whole organism, PED6 fluorescence, gall bladder and intestine (AID 686;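 active = a full or partial loss of lipid-probe fluorescence in the fish gall bladder, intestine or both, judged by eye; inactive = no fluorescence loss, or compound toxic to the fish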;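 note: larvae 5 to 7 days old with five fish per well; signal comes from phospholipase A2 cleavage of quenched PED6 carried via bile; overnight exposure to compound and PED6 before scoring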). The settings on record: Zebrafish larvae PED6 lipid processing, fluorescence scoring; screened at 20 µM (by protocol).
Assay [10] is described as follows: loss of swimming-algae plug formation – whole organism, Chlamydomonas reinhardtii, WT vs cilia-less mutant, absorbance, 96-well, primary screen (AID 463189).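 Note: 0% = wild type cc124 cells in DMSO and 100% = ciliumless bld1 mutant cells.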 The settings on record: Chlamydomonas reinhardtii gravitaxis, OD600 absorbance, 2 days; at 10 µM; stronger effect = higher value.
Assay [11] can be described thus: blockers of RIG-like receptor reporter activation – cell-based, Sendai virus stimulus, luciferase, 10K MLSCN set, TLR/RLR signaling modifier project, primary screen (AID 602276;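 active = inhibition at or above 50% at 10 µM; inactive = inhibition below 50%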;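 note: firefly luciferase from ISG56 promoter only with Renilla not read in this screen; 0% = Sendai virus plus DMSO and 100% = medium plus DMSO without virus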). The settings on record: HEK293 RL24 IRF3 luciferase reporter, at 10 µM, stronger effect = higher value.
Assay [12] can be described thus: TLR3 IRF3 reporter activation blockers – cell-based, poly I:C stimulus, luciferase, 10K MLSCN set, primary screen (AID 602277;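 active = inhibition of the reporter signal at or above 50%; inactive = inhibition below 50%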). The settings on record: HEK293-TLR3 RL24 IRF3 luciferase reporter, at 10 µM, stronger effect = higher value.
The mark [13] stands for this setting: measured here: cell density z-score.
Setting [14] is: measured here: nuclear c-Myc green intensity z-score.
[15] abbreviates: measured here: nuclear pErk red intensity z-score, stronger effect = higher value.

Chain of Alpha-2C adrenergic receptor (Homo sapiens) (P18825 whole entry, looked up): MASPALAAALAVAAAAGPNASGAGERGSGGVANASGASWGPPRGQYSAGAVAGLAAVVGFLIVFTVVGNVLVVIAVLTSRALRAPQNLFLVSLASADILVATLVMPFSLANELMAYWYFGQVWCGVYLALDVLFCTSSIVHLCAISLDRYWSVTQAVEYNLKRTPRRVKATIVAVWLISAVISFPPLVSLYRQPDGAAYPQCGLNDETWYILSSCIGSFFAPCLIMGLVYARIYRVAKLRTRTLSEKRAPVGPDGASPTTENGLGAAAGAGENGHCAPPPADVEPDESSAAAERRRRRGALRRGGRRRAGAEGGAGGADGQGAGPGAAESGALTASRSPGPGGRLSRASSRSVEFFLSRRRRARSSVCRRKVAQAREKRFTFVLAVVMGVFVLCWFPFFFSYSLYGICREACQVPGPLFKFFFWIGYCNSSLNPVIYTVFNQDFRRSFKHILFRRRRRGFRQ
Chain of Voltage-gated potassium channel subunit beta-2 (Rattus norvegicus) (P62483 whole entry, looked up): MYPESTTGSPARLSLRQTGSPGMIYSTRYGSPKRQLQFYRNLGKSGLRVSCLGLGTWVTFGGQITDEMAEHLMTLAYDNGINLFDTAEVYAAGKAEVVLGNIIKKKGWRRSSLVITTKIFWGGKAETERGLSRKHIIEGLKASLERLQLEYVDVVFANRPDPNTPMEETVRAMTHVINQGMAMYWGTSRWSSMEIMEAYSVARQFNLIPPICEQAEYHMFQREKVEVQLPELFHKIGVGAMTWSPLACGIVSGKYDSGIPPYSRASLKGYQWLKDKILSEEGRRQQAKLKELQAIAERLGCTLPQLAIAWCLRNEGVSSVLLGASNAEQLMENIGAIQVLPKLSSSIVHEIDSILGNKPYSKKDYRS
Chain of Dual specificity protein phosphatase 6 (Homo sapiens) (Q16828 whole entry, looked up): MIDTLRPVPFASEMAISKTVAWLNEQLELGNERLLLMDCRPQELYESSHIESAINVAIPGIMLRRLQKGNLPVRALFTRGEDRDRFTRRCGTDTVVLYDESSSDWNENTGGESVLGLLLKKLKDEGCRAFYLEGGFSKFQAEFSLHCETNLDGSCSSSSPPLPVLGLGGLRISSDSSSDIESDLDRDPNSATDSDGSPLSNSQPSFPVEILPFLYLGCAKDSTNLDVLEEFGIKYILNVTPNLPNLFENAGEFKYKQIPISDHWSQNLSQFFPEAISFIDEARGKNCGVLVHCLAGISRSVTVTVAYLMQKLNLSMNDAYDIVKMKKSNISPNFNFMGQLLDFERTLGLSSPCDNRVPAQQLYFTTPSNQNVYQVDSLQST

Take `O=C1CSC(=Nc2ccc(O)cc2)N1c1ccc(O)cc1`: the cell count in assay [1] was determined as 380. The inhibition in [1] was -9.5% (inactive); in assay [3], -49.6% (inactive); in assay [5], 9.82% (inactive); in assay [10] it was -9.81% (inactive); in assay [11] it was 17.9% (inactive); in assay [12], 25% (inactive). Further, in [2], the inhibition of aggregation is 3.6% (inactive). In addition, the nuclei count in [2] was 95.8%; in [3], 92.5%. Also, the z-score is 1.48 in assay [4] (setting [13]), 1.47 in assay [4] (setting [14]) and -2.2 in assay [4] (setting [15]). Besides, in [6], the fluorescence slope was -0.463 (inactive). In addition, the NADPH fluorescence slope in [7] was -0.000339 (inactive). Further, the slope in assay [8] was 0.00571 (inactive). Besides, in assay [9], the result was inactive.
`CCCOc1cccc(-c2nnc(N)s2)c1`: the cell count in assay [1] worked out at 605. In addition, the inhibition is -3.6% (inactive) in assay [1]; -83.5% (inactive) in assay [3]; -11.5% (inactive) in assay [5]; -3.59% (inactive) in [10]; -30.1% (inactive) in assay [11]; -65.7% (inactive) in assay [12]. In addition, the inhibition of aggregation in [2] is -31.3% (inactive). Moreover, the nuclei count in assay [2] is 108%; in assay [3], 111%. The values for the z-score in assay [4] (setting [13]), in [4] (setting [14]) and in assay [4] (setting [15]) were 0.352, -0.262 and -0.207, respectively. In assay [6], the fluorescence slope was -0.443 (inactive). In assay [7], the NADPH fluorescence slope was -5.5e-05 (inactive). Also, in assay [8], the slope was 0.00934 (inactive). Further, the compound was classed as inactive in assay [9].
Take `CCCCCC#CCC#CCC#CCC#CCCCC(=O)O`: the cell count in assay [1] turned out to be 542. The inhibition in assay [1] was -10.5% (inactive); in assay [3], -39.3% (inactive); in assay [5], -0.493% (inactive); in assay [10] it was 2.88% (inactive); in assay [11] it was 11% (inactive); in assay [12] it was 33.2% (inactive). Moreover, the inhibition of aggregation in assay [2] is -23.3% (inactive). Further, the nuclei count is 92.5% in assay [2] and 127% in assay [3]. Moreover, the z-score in assay [4] (setting [13]) is -0.772; in [4] (setting [14]), 0.757; in assay [4] (setting [15]), 0.0999. Besides, the fluorescence slope in assay [6] is -0.461 (inactive). Besides, the NADPH fluorescence slope in [7] is -0.000212 (active). Moreover, in assay [8], the slope is 0.00468 (inactive). The compound was classed as inactive in assay [9].
For `Cc1nn(C)cc1/C=N/O`, the cell count in assay [1] worked out at 677. The inhibition in assay [1] was -4.1% (inactive); in assay [3] it was -8.8% (inactive); in [5], -1.12% (inactive); in assay [10] it was 7.83% (inactive); in [11], 15.8% (inactive); in assay [12], 19% (inactive). For the same compound, the inhibition of aggregation in assay [2] is -2.1% (inactive). Also, the nuclei count was determined as 83.6% in assay [2] and 140% in [3]. Further, the z-score in assay [4] (setting [13]) is 0.232; in [4] (setting [14]), -1.13; in assay [4] (setting [15]), -0.23. In addition, in [6], the fluorescence slope is -0.494 (inactive). Moreover, the NADPH fluorescence slope in assay [7] is -0.000175 (inactive). Moreover, in [8], the slope was 0.00422 (inactive). In addition, in assay [9], the call was inactive.
On to `CCCCc1c(O)nc(SCCN(C)C)n(-c2ccccc2)c1=O`, for which the cell count in assay [1] stood at 326. The inhibition is -8.8% (inactive) in assay [1]; -40.2% (inactive) in assay [3]; 12.3% (inactive) in assay [5]; -12.4% (inactive) in assay [10]; 7.92% (inactive) in assay [11]; 1.23% (inactive) in assay [12]. Moreover, the inhibition of aggregation in assay [2] is 2.2% (inactive). Also, the nuclei count was found to be 94.9% in assay [2] and 96.4% in assay [3]. Moreover, the z-score in assay [4] (setting [13]) was -1.09; in assay [4] (setting [14]) it was 2.21; in assay [4] (setting [15]), 0.182. Also, the fluorescence slope in assay [6] was -0.438 (inactive). Besides, the NADPH fluorescence slope in [7] was -0.000152 (inactive). Moreover, the slope in [8] is 0.00653 (inactive). Besides, in assay [9], the outcome was inactive.
As for `CCC(=O)Oc1ccc(C(CC)C(CC)c2ccc(OC(=O)CC)cc2)cc1` (stereo not given), the cell count in [1] turned out to be 548. Further, the inhibition in assay [1] was -8% (inactive); in [3] it was -70.7% (inactive); in [5], -4.44% (inactive); in [10], 0.847% (inactive); in assay [11], 12.9% (inactive); in assay [12] it was 33.2% (inactive). The inhibition of aggregation in assay [2] was -5.4% (inactive). In addition, the nuclei count in assay [2] was determined as 107%; in assay [3] it was 132%. Besides, the z-score was -1.07 in assay [4] (setting [13]), 0.0699 in assay [4] (setting [14]) and 1.82 in assay [4] (setting [15]). The fluorescence slope in [6] was -0.48 (inactive). Also, the NADPH fluorescence slope in assay [7] is 1.7e-05 (inactive). In addition, the slope in assay [8] is 0.0054 (inactive). Further, in [9], the compound was called inactive.
As to `CCOC(=O)/C(C#N)=C1\Nc2ccccc2N=C1N(CC(C)C)CC(C)C`, the cell count in assay [1] was 586. Besides, the inhibition in [1] is -7.3% (inactive); in assay [3], -92.9% (inactive); in assay [5] it was 3.56% (inactive); in [10] it was 1.92% (inactive); in assay [11], -5.84% (inactive); in assay [12], -1.84% (inactive). The inhibition of aggregation in assay [2] is -2.5% (inactive). The results for the nuclei count in assay [2] and in [3] were 105% and 148%, respectively. Further, the z-score in assay [4] (setting [13]) was -0.677; in assay [4] (setting [14]), -0.872; in [4] (setting [15]) it was -0.406. The fluorescence slope in assay [6] was -0.524 (inactive). The NADPH fluorescence slope in [7] is -3.1e-05 (inactive). The slope in [8] was 0.00419 (inactive). Moreover, the outcome in assay [9] was inactive.
As to `Cc1[nH]nc2c1C(CCc1ccccc1)C(C#N)=C(N)O2` (stereo not given), the cell count in assay [1] is 561. Moreover, the inhibition in [1] was -10% (inactive); in assay [3] it was -14.6% (inactive); in assay [5], -9.7% (inactive); in [10], 2.48% (inactive); in assay [11], -8.58% (inactive); in assay [12], 2.77% (inactive). Further, in [2], the inhibition of aggregation was -13.6% (inactive). Moreover, the nuclei count was 111% in assay [2] and 115% in assay [3]. Also, the z-score is -1.62 in [4] (setting [13]), -1.48 in assay [4] (setting [14]) and 1.34 in assay [4] (setting [15]). Further, the fluorescence slope in assay [6] was -0.498 (inactive). Further, the NADPH fluorescence slope in assay [7] is -3.1e-05 (inactive). For the same compound, the slope in assay [8] is 0.00364 (inactive). For the same compound, the compound was classed as inactive in [9].
With `CCCCOc1ccc(-c2nnc(N)s2)cc1`, the cell count in assay [1] came to 634. Moreover, the inhibition was -17.7% (inactive) in assay [1]; -23.7% (inactive) in assay [3]; -15% (inactive) in [5]; 2.26% (inactive) in [10]; -42.6% (inactive) in [11]; -89.4% (inactive) in [12]. In addition, the inhibition of aggregation in assay [2] is -7.4% (inactive). Moreover, the nuclei count in assay [2] was 104%; in [3], 146%. The z-score in assay [4] (setting [13]) was -0.283; in assay [4] (setting [14]) it was 0.709; in [4] (setting [15]), 0.136. Besides, the fluorescence slope in [6] is -0.405 (inactive). Further, the NADPH fluorescence slope in assay [7] is -6.4e-05 (inactive). Moreover, the slope in [8] is 0.00759 (inactive). For the same compound, in assay [9], the compound was called inactive.
`Cc1ccc(Cl)c(Nc2ccccc2C(=O)O)c1Cl`: in [1], the cell count is 583. Moreover, the inhibition in [1] is 1.3% (inactive); in assay [3], -70.5% (inactive); in [5], -8.38% (inactive); in [10], 20.2% (inactive) and 61% (active); in assay [11], 16.4% (inactive); in assay [12], 40.3% (inactive). Also, the inhibition of aggregation in assay [2] was 12.3% (inactive). Also, the nuclei count in assay [2] stood at 91.1%; in [3], 95.9%. Also, the z-score was -0.43 in [4] (setting [13]), -0.511 in [4] (setting [14]) and -0.695 in assay [4] (setting [15]). Further, the fluorescence slope in assay [6] is -0.487 (inactive). Besides, the NADPH fluorescence slope in assay [7] is -4.2e-05 (inactive). In addition, in assay [8], the slope is 0.00556 (inactive). For the same compound, the outcome in assay [9] was inactive.

The inhibition is the relative decrease from the control value, in per cent.
